The record followed here is PubChem BioAssay.

Each structure is given as a SMILES string. Where “and” joins values, the source holds several entries; their conditions need not be identical. Identical values can stand only once. Records with an inconclusive call do not appear. Calls of active or inactive are those of the source. Unless noted, no stated cut-off is given here; in the data, active means inhibition above about 80%; inactive means the rest.

Assay [1] is described as follows: viability loss in pontine glioma line – cell-based, SU-DIPG-XXV, MIPE5.0, CellTiter-Glo, qHTS, dose response (AID 1347065; cut-off not given, nearly all actives have AC50 up to about 26 µM;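 further: cells exposed to compound for 48 hours before ATP readout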). Particulars: CellTiter-Glo ATP luminescence. In general terms: Cellular ATP, detected with luciferase, serves as a proxy for viable cell number.
A short description of assay [2]: growth inhibition, single agents and combos, LFS_MB_1R, cell-based, cisplatin or BGB combos, synergistic combos for chromothripsis tumors (AID 1671452).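 Further: cells exposed for 96 hours before readout.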 Particulars: LFS_MB_1R medulloblastoma cells, stronger effect = higher value.
Assay [3] can be described thus: growth inhibition, single agents and combos, CRL2098, cell-based, BGB or cisplatin IC20 combos, synergistic combos for chromothripsis tumors (AID 1671454).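 Further: cells exposed for 96 h before readout; 0% = vehicle DMSO and 100% = killing by high DMSO.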 The settings on record: CRL2098 osteosarcoma cells, drug combinations, stronger effect = higher value.
The nature of assay [4]: growth inhibition, single agents and combos, HD-MB03, cell-based, BGB or cisplatin IC20 combos, synergistic combos for chromothripsis tumors (AID 1671455; in the data active means inhibition above about 83%;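 further: 0% = vehicle DMSO and 100% = high DMSO as cytotoxic control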). Particulars: HD-MB03 medulloblastoma cells, stronger effect = higher value.
The nature of assay [5]: growth inhibition, single agents and combos, UWB1.289, cell-based, BGB or cisplatin combos, synergistic combos for chromothripsis tumors (AID 1671456).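 Further: cells exposed to compound for four days; 0% = vehicle DMSO and 100% = killing by high DMSO.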 Particulars: UWB1.289 ovarian carcinoma cells, stronger effect = higher value.
A short description of assay [6]: growth inhibition, single agents and combos, LFS_MB_2R, cell-based, cisplatin combos, synergistic combos for chromothripsis tumors (AID 1671457).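 Further: cells exposed to compound for four days before readout.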 The settings on record: LFS_MB_2R medulloblastoma cells, stronger effect = higher value.
The nature of assay [7]: UWB1.289_BRCA1 ovarian cancer growth, cell-based, BGB or cisplatin combinations (AID 1671459). The settings on record: UWB1.289 BRCA1 ovarian carcinoma, drug combinations, stronger effect = higher value.
The nature of assay [8]: drug combination toxicity in non-malignant astrocytes – cell-based, BGB or cisplatin IC20 combos, cytotoxicity control for chromothriptic childhood tumor combination screen (AID 1671460).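 Further: cells exposed to compounds for 96 hours before viability readout; 0% = vehicle and 100% = killing control.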 Particulars: Human astrocytes, viability inhibition, drug combinations, at 0.5 µM, stronger effect = higher value.
Assay [9] has as its system Neuropilin-2 / VEGF-C interaction (human). The assay is described as follows: small molecules blocking Neuropilin-2/VEGF-C interaction – biochemical, microplate binding format, z-score (AID 743281; call rule not given here). The settings on record: microplate NRP2/VEGF-C binding assay; stronger effect = lower value.
Assay [10] has as its system Aerobactin synthetase IucA (Klebsiella pneumoniae). The assay is described as follows: inhibition of K. pneumoniae IucA enzyme – biochemical, Tocris library, absorbance (AID 1345561; call rule not given here;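 further: 100% = enzyme without compound and 0% = no enzyme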). The settings on record: purified IucA enzyme assay, absorbance (OD) read-out; stronger effect = lower value;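 tested at 8 µM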.
Assay [11] addresses ATP-dependent translocase ABCB1 (Homo sapiens) (UniProt P08183). The assay is described as follows: P-glycoprotein substrate transport blockade – cell-based (AID 377; in the data active means fluorescence slope change above about 50%). Particulars: MDR1-expressing cells, fluorescent substrate accumulation slope; stronger effect = higher value; concentration not given here.
Assay [12] can be described thus: viability loss in pontine glioma line – cell-based, SU-DIPG-XIII, MIPE5.0, CellTiter-Glo, qHTS, dose response (AID 1347064; cut-off not given, nearly all actives have AC50 up to about 23 µM;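 on AC50: cells exposed to compound for 48 hours before the viability read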). The settings on record: CellTiter-Glo ATP luminescence.
Assay [13] is described as follows: chitosan synthesis blockers in C. neoformans – flow cytometry, Cibacron Brilliant Red staining (AID 1347148; call rule not given here;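 further: compound exposure lasted three days at 37 degrees C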). Particulars: Cryptococcus neoformans chitosan, stronger effect = lower value; at 99.1 µM unless noted.
Assay [14] in a line: compounds altering HSF1 focus formation in cells – imaging, Selleck Cancer Library (AID 1347162; in the data active means plate-normalised HSF1 focus index below about 0.46). Particulars: human cells, HSF1 nuclear foci imaging, at 10 µM; SSMD: measured here: HSF1 foci SSMD mean; cell count: measured here: cell number; plate-normalised HSF1 focus index: stronger effect = lower value.
The mark [15] stands for this setting: measured here: combination with BGB IC40, at 0.05 µM.
Where [16] appears, read: measured here: combination with cisplatin, at 0.5 µM.
Setting [17] is: measured here: combination with cisplatin, at 5 µM.
Where [18] appears, read: measured here: combination with BGB at IC20, at 0.5 µM.
The mark [19] stands for this setting: measured here: combination with cisplatin at IC20, at 0.5 µM.
Setting [20] is: measured here: combo with BGB at IC20, at 0.5 µM.
[21] abbreviates: measured here: combo with cisplatin at IC20, at 0.5 µM.
Setting [22] is: measured here: inhibition with BGB combination, at 0.05 µM.
The mark [23] stands for this setting: measured here: inhibition with cisplatin combination, at 0.05 µM.
The mark [24] stands for this setting: BGB combination, concentration series, at 5 µM.
Setting [25] is: cisplatin combination, concentration series, at 5 µM.
Setting [26] is: measured here: combo with BGB IC20.
The mark [27] stands for this setting: measured here: combo with cisplatin IC20.

Chain of ATP-dependent translocase ABCB1 (Homo sapiens) (P08183 whole entry, looked up): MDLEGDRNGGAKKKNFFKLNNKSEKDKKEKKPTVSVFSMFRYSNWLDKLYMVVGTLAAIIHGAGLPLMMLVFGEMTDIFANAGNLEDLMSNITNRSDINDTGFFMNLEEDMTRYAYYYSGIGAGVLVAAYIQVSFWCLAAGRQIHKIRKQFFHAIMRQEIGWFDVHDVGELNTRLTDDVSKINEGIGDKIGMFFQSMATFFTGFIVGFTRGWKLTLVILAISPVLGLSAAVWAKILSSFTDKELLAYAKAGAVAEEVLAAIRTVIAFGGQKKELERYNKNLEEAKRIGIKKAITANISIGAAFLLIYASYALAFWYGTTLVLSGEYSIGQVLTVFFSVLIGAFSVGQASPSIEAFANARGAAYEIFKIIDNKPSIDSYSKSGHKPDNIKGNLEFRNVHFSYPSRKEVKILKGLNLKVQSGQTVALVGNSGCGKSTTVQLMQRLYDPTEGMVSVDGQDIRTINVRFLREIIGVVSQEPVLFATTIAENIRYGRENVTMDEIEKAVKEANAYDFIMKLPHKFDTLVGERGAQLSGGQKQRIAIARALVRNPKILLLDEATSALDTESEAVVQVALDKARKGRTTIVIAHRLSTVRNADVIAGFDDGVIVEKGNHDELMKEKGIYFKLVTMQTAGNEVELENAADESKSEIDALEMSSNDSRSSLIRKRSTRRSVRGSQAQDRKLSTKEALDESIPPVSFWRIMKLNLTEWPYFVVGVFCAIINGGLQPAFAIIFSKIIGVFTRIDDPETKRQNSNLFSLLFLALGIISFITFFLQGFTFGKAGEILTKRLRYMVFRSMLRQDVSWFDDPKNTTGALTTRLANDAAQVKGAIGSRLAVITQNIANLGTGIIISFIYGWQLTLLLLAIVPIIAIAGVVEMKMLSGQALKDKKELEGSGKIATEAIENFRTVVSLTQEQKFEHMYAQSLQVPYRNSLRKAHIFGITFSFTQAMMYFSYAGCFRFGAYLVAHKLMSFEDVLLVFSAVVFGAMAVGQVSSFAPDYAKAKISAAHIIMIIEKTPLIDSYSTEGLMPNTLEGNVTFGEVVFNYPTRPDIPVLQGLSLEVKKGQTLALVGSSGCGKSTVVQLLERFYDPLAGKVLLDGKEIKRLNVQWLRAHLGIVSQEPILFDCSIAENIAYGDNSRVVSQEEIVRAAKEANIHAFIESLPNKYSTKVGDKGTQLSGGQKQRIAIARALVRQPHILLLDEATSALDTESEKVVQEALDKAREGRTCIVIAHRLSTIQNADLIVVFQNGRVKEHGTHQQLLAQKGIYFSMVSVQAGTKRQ

Turning to `S=c1nc[nH]c2nc[nH]c12`, the AC50 in assay [1] is 5.25 µM (active). In addition, the inhibition in assay [2] (at 0.5 µM) was -9.9% (inactive) and -33.2% (inactive) and -36.1% (inactive); in assay [2] (setting [15]), 14.7% and -35.7% and -8.62%; in assay [2] (setting [16]), -4.25% and -33.8% and -75.5%; in assay [2] (setting [17]) it was -15.4% and -37% and -57.5%; in assay [3] (at 0.5 µM), -2.69% (inactive) and -57.6% (inactive) and -53.9% (inactive); in assay [3] (setting [18]), -5.16% and -41% and -65.5%. Besides, the inhibition is -32% and -63.9% and -65.9% in assay [3] (setting [19]); -4.55% (inactive) and -3.29% (inactive) and -17.6% (inactive) in [4] (at 0.5 µM); -4.3% and -15.6% and -16.3% in assay [4] (setting [20]); -5.54% and 2.44% and -26.8% in assay [4] (setting [21]); 57.7% (inactive) and 56.2% (inactive) and 56.1% (inactive) in assay [5] (at 0.5 µM); -14.8% and -13.6% and -15.6% in [5] (setting [22]). The inhibition is -7.08% and -3.38% and -9.93% in assay [5] (setting [23]); -7.19% (inactive) and -1.38% (inactive) and -2.98% (inactive) in assay [6] (at 0.5 µM); -15.5% and -27.1% and 4.18% in assay [6] (setting [16]); -9.32% and -12.4% and -4.44% in assay [6] (setting [17]); 95.7% and 91.5% and 93.1% in assay [7] (setting [24]); 63.6% (inactive) and 53.4% (inactive) and 47.8% (inactive) in assay [7] (at 0.5 µM). Further, the inhibition in [7] (setting [25]) was 100% and 93.5% and 94.9%; in assay [8], 13.8% (inactive) and -4.07% (inactive) and -10.8% (inactive); in [8] (setting [26]) it was 14.2% and -8.32% and -0.26%; in assay [8] (setting [27]) it was 3.43% and 3.12% and -27.4%.

For `CC12CC3CC(C)(C1)CC(N)(C3)C2`, the result in assay [9] and in assay [1] was inactive. The remaining activity in [10] is 87.5% (inactive).

For `CN=C(NC#N)NCCSCc1nc[nH]c1C`, the remaining activity in assay [10] was 118% (inactive).

For the compound `CC(=O)OCC(CCn1cnc2cnc(N)nc21)COC(C)=O`, the z-score in [9] is -0.315 (inactive). Also, the call in [1] was inactive. For the same compound, the inhibition is -6.39% (inactive) in [2] (at 0.5 µM); -41.8% in assay [2] (setting [15]); -15.8% in [2] (setting [16]); -6.32% in assay [2] (setting [17]); -1.73% (inactive) in assay [3] (at 0.5 µM); -9.88% in assay [3] (setting [18]). The inhibition in assay [3] (setting [19]) is -30.1%; in assay [4] (at 0.5 µM), -9.43% (inactive); in [4] (setting [20]), -6.57%; in [4] (setting [21]) it was -14.8%; in assay [5] (at 0.5 µM), 5.6% (inactive); in assay [5] (setting [22]), -6.88%. Further, the inhibition is -9.39% in assay [5] (setting [23]); -19.1% (inactive) in assay [6] (at 0.5 µM); -22.6% in [6] (setting [16]); -72.7% in assay [6] (setting [17]); -1.67% in assay [7] (setting [24]); -3.29% (inactive) in assay [7] (at 0.5 µM). For the same compound, the inhibition is 11.9% in assay [7] (setting [25]), 8.43% (inactive) in assay [8], 10.6% in assay [8] (setting [26]) and -5.87% in assay [8] (setting [27]).

As to `COc1ccccc1OCCNCC(O)COc1cccc2[nH]c3ccccc3c12` (stereo unspecified), in assay [9], the z-score was 1.06 (inactive). For the same compound, the remaining activity in assay [10] was 112% (inactive).

With `O=C(O)c1cccnc1`, the compound was called inactive in [1].

For `CCCc1cc(=O)[nH]c(=S)[nH]1`, the fluorescence slope change in assay [11] was -6.8% (inactive). The result in [12] and in [1] was inactive.

Regarding `CC(C)Cc1ccc(C(C)C(=O)O)cc1` (stereo unspecified), the outcome in assay [12] and in assay [1] was inactive.

Turning to `CCCCNc1cc(C(=O)O)cc(S(N)(=O)=O)c1Oc1ccccc1`, the fluorescence slope change in assay [11] is 105% (active). For the same compound, the call in assay [12] and in assay [1] was inactive. For the same compound, the fold fluorescence in assay [13] is 4.08 [at 137.2 µM] (inactive).

On to `O=C1c2c(O)ccc(O)c2C(=O)c2c(NCCNCCO)ccc(NCCNCCO)c21`, for which the AC50 is 10.5 µM (active) in [12] and 11.8 µM (active) in assay [1]. For the same compound, the SSMD in assay [14] was -1.6. Further, the cell count in assay [14] amounted to 7320. In addition, the plate-normalised HSF1 focus index in assay [14] is 0.898 (inactive). Moreover, the inhibition was -4.33% (inactive) in [2] (at 0.5 µM); 1.71% in assay [2] (setting [15]); 72.8% in [2] (setting [16]); 94.2% in [2] (setting [17]); 7.34% (inactive) in assay [3] (at 0.5 µM); 20.4% in assay [3] (setting [18]). The inhibition is -13.9% in assay [3] (setting [19]); 88% (active) in assay [4] (at 0.5 µM); 86.5% in assay [4] (setting [20]); 84.8% in assay [4] (setting [21]); 64.9% (inactive) in assay [5] (at 0.5 µM); -29.8% in assay [5] (setting [22]). The inhibition is -25.8% in assay [5] (setting [23]); -5.4% (inactive) in assay [6] (at 0.5 µM); 20.8% in assay [6] (setting [16]); 92.5% in assay [6] (setting [17]); 105% in assay [7] (setting [24]); 63.4% (inactive) in assay [7] (at 0.5 µM). In addition, the inhibition in [7] (setting [25]) is 104%; in [8], 68.8% (inactive); in assay [8] (setting [26]) it was 69.1%; in [8] (setting [27]), 56.7%.

Consider `O=c1[nH]cnc2[nH]ncc12`, for which the outcome in assay [12] was inactive.

In the case of `NNCCc1ccccc1`, the fluorescence slope change in [11] is 67.1% (active). Also, in [9], the z-score was -0.0568 (inactive). The result in assay [12] and in [1] was inactive.

Consider `COc1ccc(Cl)cc1C(=O)NCCc1ccc(S(=O)(=O)NC(=O)NC2CCCCC2)cc1`, for which, in assay [11], the fluorescence slope change is 105% (active). In assay [10], the remaining activity was 104% (inactive). Besides, the fold fluorescence in assay [13] is 3.32 [at 101.2 µM] (inactive).

In the case of `N[C@@H]1CONC1=O`, the z-score in assay [9] was -0.138 (inactive). The compound was called inactive in [12] and in assay [1].

Turning to `NS(=O)(=O)c1cc2c(cc1Cl)NCNS2(=O)=O`, the compound was called inactive in [12] and in [1].

Regarding `N[C@@H](Cc1cc(I)c(Oc2cc(I)c(O)c(I)c2)c(I)c1)C(=O)O`, the fluorescence slope change in assay [11] is 62.7% (active). For the same compound, the outcome in assay [12] and in assay [1] was inactive.

A word on the AC50: it is the concentration at which the activity in the assay is half-maximal. A word on the inhibition: it is the relative decrease from the control value, in per cent. The remaining activity is the signal under treatment as a percentage of the control signal.
